Source: ChEMBL document CHEMBL4513216, “Probing the Open Global Health Chemical Diversity Library for Multistage-Active Starting Points for Next-Generation Antimalarials” (ACS Infect Dis, 2020)
About 2,100 (3.2%) of roughly 65,000 compounds showed an effect of 50% or more. The median lay at about -52%. What follows is part of a selection rich in strong results, with near analogues and random picks from the rest.

system: Plasmodium falciparum; assay: Screen against P. falciparum Asexual Blood Stage (ABS), at 5uM; type: functional, Dd2; settings: tested at 5 uM

SMILES	INHIBITION
CCOCc1nc2c(c(N(C)Cc3ccsc3)n1)CCNCC2	64.4%
COCCn1cncc1CN1CCCC(C(=O)Cc2ccccc2)C1 (centres undefined)	-43.6%
O=S(=O)(NCc1ccccc1)N(Cc1ccccn1)CC1CCCO1 (centres undefined)	-181%
Cc1ccc2c(c1)CCC2NCc1c(C)nn(C)c1N1CCOCC1 (centres undefined)	64.2%
Cc1ccsc1CN(CCN(C)C)Cc1ccccn1	58.9%
Cc1cccc(N2CCC3(CCN(Cc4ccccn4)CC3)CC2)n1	63.8%
c1cncc(C[C@@H]2CC[C@H](CN3CCCOCC3)O2)c1	-54%
O=C1CC2(CCCNC2)C(=O)N1Cc1cccc(F)c1 (centres undefined)	-47.2%
CSc1ccc(-c2noc(CN(CC(C)C)CC(C)C)n2)cc1	-63.5%
COCCc1noc(C2CCCN(c3ncnc4c3CCC4)C2)n1 (centres undefined)	-100%
O=C(NCc1cnc2n1CCN(Cc1ccsc1)CC2)C1CCC1	-48.2%
CCN(CC)c1ccc2ccc(C(=O)NC3CC3)cn12	-34.9%
CC(=O)Nc1ccc(CN2CCCC(c3cc4ncccc4[nH]3)C2)cc1 (centres undefined)	42.3%
COc1ccc(CN(C)[C@@H]2CN(C(=O)c3cncs3)C[C@H]2O)cc1	-40.5%
Cn1nc2c(cc1=O)CN(CCOc1ccccc1C#N)CC2	0.73%
O=C(C1CC1)N1CCC2(CC1)COCCN2Cc1ccc(F)cc1	-40.7%
Cc1ccc(CN(Cc2ccncc2)C2CC(C)(C)NC(C)(C)C2)o1	66.9%
COc1ncc(CN2C[C@@H]3CC[C@@](O)(c4ccc(C)cn4)[C@@H]3C2)cn1	-72.4%
CCN1C[C@H]2[C@@H](C1)N(S(=O)(=O)c1ccccc1)CC[C@H]2OC	62.8%
Cc1[nH]c2ccc(C#N)cc2c1CCNc1ncnc2c1CCNCC2	-19.3%
CCC(=O)N1CCC2(CC1)COCCN2Cc1ccc(F)cc1	-31.7%
Cc1ccsc1CN(c1nc(CCN)nc2ccccc12)C1CC1	51.4%
CC(C)N1CCc2[nH]nc(C(=O)N3CCN(C)CC3)c2C1	49.2%
CC(NC1(CNS(C)(=O)=O)CCOCC1)c1ccccc1 (centres undefined)	0.206%
Cc1noc(C)c1CN(C)C(=O)NC1CCOCC1	16%
CC(C)N(C)Cc1cnc2n1CCN(C(=O)Cc1ccccn1)C2	-6.41%

SMILES	INHIBITION
Cc1cc(C)c2cc(CNCC3CCCO3)c3nn(C)c(=O)n3c2c1 (centres undefined)	7.98%
CC(C)(C)CC(=O)NC(C)(C(N)=O)c1cccc(Cl)c1 (centres undefined)	-54.6%
COc1c(CNCC(O)c2ccccc2)c(C(C)C)nn1C (centres undefined)	0.811%
CCNC(=O)N(C)C1CCN(Cc2ncc(C)c(OC)c2C)CC1	69%
CC(C)(C)C(N)C1=NC(=C2N=CN=N2)NO1 (centres undefined)	-49.9%
COc1ccc(S(=O)(=O)N2CCC[C@@H]3CN(C(=O)C4CC4)C[C@@H]32)cc1	-95.9%
COc1ccc(F)cc1CN1CCCC(c2cc(C(N)=O)[nH]n2)C1 (centres undefined)	-14.1%
O=C(CCN1CCCC1c1cccs1)N1CCc2sccc2C1 (centres undefined)	50.8%
CC1CCCN(CCCNC(=O)c2ccc(N(C)S(C)(=O)=O)cc2Cl)C1 (centres undefined)	-129%
CCN1CCCC(CNC(=O)C2(c3cccc(Cl)c3)CC2)C1 (centres undefined)	69.7%
CCN1CCN(C)C(=O)C12CCN(Cc1ccsc1)CC2	-35.5%
CCN(CC)c1ccc(NS(=O)(=O)c2cncc(F)c2)cn1	-19.4%
Cc1cc(-c2cnc(NC3CC3)nc2-c2ccoc2C)on1	-62%
N#Cc1cccc(CN2C(=O)c3ccccc3CS2(=O)=O)c1	-37.5%
Cc1csc(NC(=O)c2cnc(C3CCCN(C)C3)cn2)n1 (centres undefined)	-212%
Cc1ccc(CN2CC3(CCN(C(=O)c4cscn4)C3)C2)o1	-13.6%
OC1(CN2CCCC2)CCCN(Cc2ccc(F)cc2Cl)C1 (centres undefined)	58.3%
Cc1cc(C)nc(NCCC(=O)Nc2ccc(Cn3cncn3)cc2)n1	-92%
Cc1nc2ccccc2nc1CN1CCCC(Cn2cncn2)C1 (centres undefined)	-96.3%
CN(C)C(C(=O)NCc1cc(C(C)(C)C)n[nH]1)c1ccc(F)cc1 (centres undefined)	-1.64%
Cc1cccc(CN2CCC3(CCCN(Cc4cnn(C)c4)C3)C2)n1 (centres undefined)	-21.5%
CC(OCC1CC1)C(=O)Nc1ncn(CC(=O)N2CCCCCC2)n1 (centres undefined)	36.5%
OC[C@H]1CN(Cc2c(Cl)cncc2Cl)C[C@H]1CN1CCOCC1	-53.1%
COc1ccc2cc(CNCc3c(C)nn(C)c3N(C)C)ccc2c1	18.6%
CCN(CC)Cc1cn2c(n1)CN(C(=O)Cc1ccsc1)CC2	-53.3%
O=C(c1ccco1)N1CCCC2(CCN(c3nncs3)C2)C1 (centres undefined)	-157%

SMILES	INHIBITION
CC1CCCN1Cc1cccc(C(=O)Nc2ccc3c(c2)CCC3=O)c1 (centres undefined)	30.1%
COc1ccc(CN2C[C@@H]3OCCN(CCN4CCCC4)[C@@H]3C2)cc1	64%
NCCSc1nccc(-c2cnc(C3CC3)nc2-c2ccco2)n1	-39.7%
Cc1noc(C)c1CN1CCCCC1CCc1ccc(O)cc1 (centres undefined)	51.5%
CSc1ccc(CN(C)C(=O)c2cc3c([nH]c2=O)CCCC3=O)cc1	-31.6%
COc1ccc(F)c(CN2CCCC3(CCN(C(=O)CSC)C3)C2)c1 (centres undefined)	-63.5%
CC1(C)[C@@H]2CC=C(CN3CCCn4nc(C(=O)O)cc4C3)[C@H]1C2	-37.3%
CC1(C)[C@@H]2CC=C(CN3CCCn4nc(C(=O)NCCO)cc4C3)[C@H]1C2	-43.4%
O=C(C1CC1)N1CC2(CCNCC2)c2cc(F)ccc21	13.7%
COc1c(CNCc2cccnc2N2CCN(C)CC2)c(C)nn1C	-95.3%
O=C(c1cc(Cl)ccc1F)N1CCCC1Cn1cccn1 (centres undefined)	-101%
Cc1nnc(C2CCN(C(=O)c3ccc4nccnc4c3)CC2)s1	-22.7%
Cn1cc(CCCN2CCCC(c3cc(C(F)(F)F)[nH]n3)C2)cn1 (centres undefined)	33.1%
CN(Cc1ccccc1CNC(=O)C1CNC(=O)N1)C1CCCCC1 (centres undefined)	-35%
COc1ccc2nc(C[C@@H]3C[C@@H](C(C)C)[C@H](CN)C=C3C)[nH]c2n1	68.7%
CC(C)n1cc(C(=O)N2CCN(c3cccc(C(F)(F)F)c3)CC2)cn1	-46.5%
COc1cccc(CNCc2ccnc(N3CCOCC3)c2)c1OC	-35.6%
Cc1oc(C)c(C(=O)NCc2ccccn2)c1C	-148%
c1cnc(-c2nc(CN3CCCC(N4CCCC4)C3)cs2)nc1 (centres undefined)	51.7%
Cc1cc(C)n(CCN2CCC(N(C)Cc3noc(C4CC4)n3)C2)n1 (centres undefined)	-148%
CCc1csc(C2CCCN(C(=O)c3ncccn3)C2)n1 (centres undefined)	-94%
CC(C)(C)n1ncc2c1CCCC2NCc1cccc2c1OCO2 (centres undefined)	56.8%
COCCNc1ncnc2c1CCN(C(=O)CC1CCC(=O)N1)CC2 (centres undefined)	-36%
CC(=O)N(Cc1ncc(C(C)C)o1)C1CCN(Cc2nccn2C)C1 (centres undefined)	-176%
CN(C)c1ccc(CNC2(c3ccc(F)cc3)CCOCC2)cc1F	28.8%
Cc1nccn1-c1cccc(C2CCCN(C3CCCC3)C2)n1 (centres undefined)	1.22%

SMILES	INHIBITION
COCCN1CCN(Cc2c(C)noc2C)Cc2cccnc21	-19.1%
Cc1nc[nH]c1CN1CCCN(c2nc3ccccc3s2)CC1	54.8%
CC(=O)Nc1ccc(-n2cncn2)c(F)c1	47.2%
CC(C)c1nnsc1CNC(=O)C1CCCN(C(=O)N(C)C)C1 (centres undefined)	-18.2%
Cc1noc(C)c1CNCC1CCN(CC(O)c2ccccc2)CC1 (centres undefined)	43.4%
CCN1CCCC1CN(CCN(C)C)S(=O)(=O)c1ccc(C#N)cc1 (centres undefined)	59.7%
Cc1ccc(NC(=O)Nc2cnc(N3CCN(C)CC3)nc2)cc1	59.3%
COc1cccc(OC)c1-c1ccnc2cc(CC(=O)NC(C)C)nn12	-158%
Cc1noc(C)c1-c1cccc(CC2CCN(C(=O)c3cscn3)C2)n1 (centres undefined)	-100%
CC(C)[C@@H](N)C(=O)NCc1cccnc1N1CCc2ccccc2C1	29%
O=C(c1cccnc1O)N1CCN(Cc2ccccc2F)CC1	-14.3%
O=C(c1cccnc1N1CCCCC1)N1CCCC(n2ccnc2)C1 (centres undefined)	29.5%
c1coc(-c2noc(CN3CCc4cncnc4C3)n2)c1	31%
COC(=O)NCC(=O)NCC1(c2c(F)cccc2F)CCCC1	69.7%
COCCCC1CCCCN1S(=O)(=O)c1cccc(C#N)c1 (centres undefined)	-16.1%
CC(Cn1cncc1-c1cnn(Cc2ccccc2)c1)N1CCCCC1 (centres undefined)	65.7%
CCN(CC)c1nc2ccsc2c(=O)n1CCC(=O)NC1CCCC1	-39.2%
CCS(=O)(=O)N1CCCN(CCCOC)CC1	-97.9%
Fc1ccc(CN2C[C@@H]3OCCN(CCN4CCCC4)[C@@H]3C2)cc1	-70.3%
CC(C)CCN1C2(CCN(Cc3nccs3)C2)c2ccccc2S1(=O)=O (centres undefined)	-17.8%
Cc1nn(C)c2cn(C(C)C(=O)NCc3ccccn3)nc12 (centres undefined)	-17.6%
CN(C)S(=O)(=O)N1CC[C@]2(O)CCN(Cc3cccc(C#N)c3)C[C@@H]2C1	-58.1%
CC(c1nc(C2CC2)no1)N1CCN(Cc2noc(C3CC3)n2)CC1 (centres undefined)	-55.4%
Cc1noc(C2CCN(C(=O)c3ccc(C(F)(F)F)nc3)CC2)n1	57%
CC(C)NC(=O)C1CCN(C(C)C(=O)N2CCc3sccc3C2)CC1 (centres undefined)	-14.7%
Cc1nc2ccc(C(=O)N3C[C@@H](O)[C@H](N4CCOCC4)C3)cc2[nH]1	-0.956%
